Only some compounds are listed: those with a hit (about 6.1% of all), similar ones and a draw of the others.
PK Bst: alters activity of Bacillus stearothermophilus pyruvate kinase; purified pyruvate kinase, luminescence ATP production; ribose 5-phosphate activator present at AC10; Potency, µM; 51,000 compounds, 1.2% hits; in the data active = potency below about 11 µM; inconclusive = mostly about 12 µM to 25 µM;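 the screen sought inhibitors and activators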;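 note: scaled between full activation by ribose 5 phosphate and full inhibition by luteolin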
TSHR ag: TSH receptor (human) agonism; P16473; HEK293-CNG-TSHR cells (CNG channel as cAMP sensor), membrane potential dye, cAMP; Potency, µM (series often up to 57.1 µM), for inactives: at the top dose activation, most hits filed as activators; 73,000 compounds, 0.48% hits; AID 926; active = well fitted activation curve with a large enough effect in the main read-out, with a control signal flat, not every such curve was filed as active; inconclusive = small, poorly fitted or top-dose-only effect, or a change in a side signal; inactive = no such curve, though single readings can be large or run the other way; % of control where 0% means no effect;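 note: the control signal comes from parental cells without the receptor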
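cAMP rise detected as CNG-channel membrane depolarization by fluorescent dye (emission 590 nm), 30 min after compound, following 60 min dye loading containing 100 uM RO 20-1724 at room temperature. Cells: TSHR/CNG HEK 293, with parental CNG HEK 293 as control.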
HEK293 cAMP ctrl: parental HEK293 cAMP activation (counter-screen); parental HEK293 CNG cAMP sensor, membrane potential fluorescence; Potency, µM (top dose mostly 57.1 µM), for inactives: top-dose activation, usual class: activators; 73,000 compounds, 2.5% hits; note: % of control where 0% means no effect; nearly all actives have a fitted effect of over 55% in size
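Parental HEK 293 cells stably expressing a modified CNG channel (no TSHR) report cAMP rise as membrane depolarization. Membrane potential dye with 100 uM RO 20-1724 was loaded for 60 min at room temperature, then compound added for 30 min; fluorescence read at 590 nm.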
GBA activity: human lysosomal glucosylceramidase modulation | P04062 | purified enzyme, resorufin glucoside fluorescence (screen aimed at inhibitors), 20 min | Potency, µM | 48,000 compounds, 1.1% hits | AID 360; in the data active = potency below about 15 µM; inconclusive = mostly about 16 µM to 33 µM;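 note: the screen sought inhibitors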
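Compounds titrated against 0.2 nM normal enzyme, 30 uM resorufin beta-D-glucopyranoside substrate, citrate/phosphate buffer with taurocholate and tween-20, pH 5.9. Reaction ran 20 min at room temperature; fluorescence (Ex 548/Em 600) gave AC50.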
Luciferase inh: inhibitors of firefly luciferase; P08659; Potency, µM (highest dose often 57.1 µM), without a hit: top-dose activity change, negative = inhibition, actives largely listed as inhibitors; 72,000 compounds, 2.2% hits; purified firefly luciferase, luminescence, 8 min; note: % is set by controls: 0 for no effect and ±100 for the full control effect; nearly all actives have a fitted effect of over 40% in size
Target sequence (P08659 whole entry, looked up): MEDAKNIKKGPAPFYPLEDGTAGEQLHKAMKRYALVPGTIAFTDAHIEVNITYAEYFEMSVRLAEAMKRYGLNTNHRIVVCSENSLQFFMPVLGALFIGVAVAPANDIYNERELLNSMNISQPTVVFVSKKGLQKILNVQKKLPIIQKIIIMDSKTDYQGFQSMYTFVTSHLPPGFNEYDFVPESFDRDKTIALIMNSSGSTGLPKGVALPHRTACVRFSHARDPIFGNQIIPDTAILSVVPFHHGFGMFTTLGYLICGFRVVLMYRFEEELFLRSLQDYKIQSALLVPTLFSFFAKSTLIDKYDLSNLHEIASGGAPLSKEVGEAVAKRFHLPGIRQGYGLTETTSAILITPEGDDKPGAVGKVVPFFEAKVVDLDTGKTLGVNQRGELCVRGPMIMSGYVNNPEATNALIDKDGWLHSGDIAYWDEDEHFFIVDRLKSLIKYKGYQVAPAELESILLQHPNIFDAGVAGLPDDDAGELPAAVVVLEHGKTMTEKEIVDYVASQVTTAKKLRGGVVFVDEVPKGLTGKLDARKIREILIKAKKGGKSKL
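Here, luciferase activity is measured as luminescence following an 8 min room-temperature reaction at 10 uM ATP, pH 7.2. Every library sample is titrated.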
ERK AVP inh: vasopressin-driven ERK pathway inhibition. HEK293-V1b, vasopressin-stimulated pERK AlphaScreen. Potency, µM (series often up to 57.5 µM), without a hit: at the highest dose activity, negative = inhibition, most hits filed as inhibitors. 72,000 compounds, 0.99% hits. AID 995; note: % is set by controls: 0 for no effect and ±100 for the full control effect; nearly all actives have a fitted effect of over 55% in size
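qHTS, compounds titrated on V1b-expressing HEK293 cells. Preincubation 30 min at 37C, vasopressin 25 nM for 5 min, lysis 10 min, bead incubation 5 hr at room temperature.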
Active calls of the source: *; i = inactive; u = inconclusive; x = not tested or not shown; ! = not active in a repeat; [ ] = another dose, or the depositor's remark. Unless noted, calls come from the whole dose curve; as a rule, active = well fitted curve in the direction sought with a large enough effect; inconclusive = small, poorly fitted or top-dose-only effect, or another doubt; inactive = no such curve, though single readings can be large; an effect the other way counts as inactive or inconclusive. Potency is the fitted concentration of half-maximal effect.

SMILES	PK Bst	TSHR ag	HEK293 cAMP ctrl	GBA activity	Luciferase inh	ERK AVP inh
CCCc1cc(C(=O)Nc2cccc(Cl)c2)no1	x	18.0%	22.3%	x	15.8µM*	34.8%
CC1N/C(=C\C(=O)c2ccccc2)N(O)C1(C)C (stereo not given)	i	2.4%	6.4%	>76.9	12.6µM*	-0.9%
CN1CCN(S(=O)(=O)c2ccc(N3CCN(S(=O)(=O)/C=C/c4ccccc4)CC3)nc2)CC1	>57	-1.1%	8.9%	13*	-2.7%	16.6%
CN1CCN(CCCN2c3ccccc3Sc3ccc(C(F)(F)F)cc32)CC1	i	-2.9%[11.4 µM]	7.4%[11.4 µM]	x	0.3%[25.5 µM]	25.1µM*!
COC(=O)C12CC3(CCC4C5C(C(OCc6ccccc6)C41)C52)OCCO3 (stereo not given)	x	1.9%[11.4 µM]	1.4%[11.4 µM]	x	x	3.6%[11.5 µM]
O=CC(=O)c1ccccc1	x	-5.6%	26.5%	x	x	41.4%
COc1ccc(-c2nc3cnc(OC)nc3n(-c3ccc(OC)cc3)c2=O)cc1	x	5.5%	12.0%	x	0.4%[11.4 µM]	3.1%
Clc1ccc(CSCc2ccc(Cl)cc2Cl)c(Cl)c1	x	0.6%[11.4 µM]	-4.1%[11.4 µM]	x	2.7%[11.4 µM]	45.6%[11.5 µM]
CC(c1ccccc1)N1CC(C(=O)N2CCN(c3ccccc3)CC2)CC1=O (stereo not given)	x	4.2%	3.1%	x	7.2%	25.1µM*
COc1ccc(-c2cc(=O)c3ccccc3o2)cc1	x	x	x	x	x	-5.8%
O=C(O)Cn1nc(-c2ccccc2)c2ccccc21	x	8.5%	10.7%	x	4.1%	x
Cn1c(=O)c(-c2ccccc2)nc2cnc(N3CCOCC3)nc21	x	5.5%	1.2%	x	0.9%[11.4 µM]	14.6%
Cc1occc1C(=O)Nc1cc(C(C)(C)C)on1	x	u	u	>76.9	15.8µM*	-8.0%
N#Cc1cccc(NC(=O)N2CC[C@@]3(CCCN(C(=O)c4ccco4)C3)C2)c1	x	12.8%	4.8%	x	-0.7%[11.4 µM]	-27.7%
Cn1c(C(=O)Nc2ccc3c(c2)OCO3)cc2sccc21	6.37*	-13.7%	-14.2%	>76.9	7.94µM*	u
CCCn1c(-c2ccc(F)cc2)nc2c(NC(C)CCCN(CC)CC)nc(C)nc21 (stereo not given)	x	u	u	x	x	5.8%
O=C(Nc1ccc(N2CCN(C(=O)c3ccco3)CC2)c(Cl)c1)c1c(F)c(F)c(F)c(F)c1F	>57	24.2%	4.2%	x	0.0%	-21.4%
O=C(O)CCCN1CCCCC1	x	-6.0%[11.4 µM]	10.8%[11.4 µM]	x	2.1%[11.4 µM]	3.5%[11.5 µM]
COc1ccc(Nc2cc(C)nc3ccccc23)cc1	i	x	x	x	2.0%[25.5 µM]	x
CCCC1(C(=O)OC)C=C2C(=C(C)C(=O)C2C)CN1 (stereo not given)	x	1.1%	-1.8%	x	x	29.0%
CCCn1c(=O)c2ccccc2n2c(SCCOc3ccc(OC)cc3)nnc12	>57	u	u	>76.9	1.4%	20.2%
COc1cccc(-n2nnc3c(=O)n(Cc4ccccc4F)cnc32)c1	>57	u	25.1µM*	>76.9	-2.0%	-22.2%
Cc1c(C(=O)O)c2cc(O)ccc2n1-c1ccccc1	>57	-1.4%	7.9%	>76.9	1.0%	12.4%
COc1ccccc1CNc1ncnc2c1nnn2Cc1ccccc1	>57	u	12.6µM*	>76.9	-3.1%	-9.8%
CCN1CCN(c2ncc(C(=O)Nc3c(F)cc(F)cc3Br)c3ccccc23)CC1	>57	u	u	12.4*	1.3%	20.5%
SMILES	PK Bst	TSHR ag	HEK293 cAMP ctrl	GBA activity	Luciferase inh	ERK AVP inh
O=c1c(-c2ccc3c(c2)OCCO3)coc2cc(O)cc(O)c12	5.96*	u	u	>76.9	u	u
CCc1ccc(N/C(SC)=C(/C#N)C(N)=O)cc1	>57	-1.3%	24.0%	>76.9	-2.8%	-17.8%
N#Cc1nc(-c2ccc(OCc3ccccc3)cc2)oc1N1CCOCC1	1.96*	x	15.8%	>76.9	5.6%	-27.1%
COc1ccc2nc(SCC(=O)N(C)C3CCCCC3)c(C#N)cc2c1	>57	u	25.1µM*	u	-0.3%	44.8%
CC(=O)Nc1ccc2nc(-c3cccs3)[nH]c2c1	x	9.5%[11.4 µM]	0.9%[11.4 µM]	x	15.8µM*	-2.1%
Cc1ccc(-c2cnc(-c3ccncc3)o2)cc1	x	25.5%[11.4 µM]	9.4%[11.4 µM]	x	12.6µM*	-28.8%
COC(=O)Cc1c(C)nc2nc(-c3ccc(OC)cc3)[nH]n2c1=O	x	-11.4%	-6.2%	>76.9	12.6µM*	-6.5%
c1cncc(-c2nccc(NCc3cccs3)n2)c1	x	8.1%	13.8%	x	-0.5%[2.29 µM]	31.6µM*
CCSc1nc2c([nH]c3ccccc32)c(=O)n1C	x	4.0%	2.3%	x	5.6%	x
CCCCOc1ccccc1NC(=O)c1ccco1	x	u	15.8µM*	x	-3.7%	-18.6%
O=c1[nH]c(N2CCc3ccccc3C2)nc2c1CCCC2	>57	-6.4%	3.4%	4.56*	-1.0%	8.1%
CN(C)C=Nc1ncc2c3ccccc3n(Cc3ccccc3)c2c1C#N	>57	u	31.6µM*	>76.9	2.0%	-2.0%
Cc1noc(C)c1C(=O)Nc1nc(C23CC4CC(CC(C4)C2)C3)cs1	>57	12.6%	3.9%	>76.9	-0.9%	20µM*
COc1ccccc1C(=O)N1CCN(c2ccccn2)CC1	x	-1.0%	4.8%	x	x	x
CN(N=O)C(=O)N[C@H]1C(O)C(O)C(CO)O[C@@H]1O (stereo not given in full)	x	x	x	x	x	2.4%
Cc1cccc(-c2noc(CN(C(=O)c3ccc4c(c3)OCO4)C(C)C)n2)c1	>57	u	31.6µM*	>76.9	0.8%	-3.0%
c1ccc2[nH]c(-c3ccnc4ccccc34)nc2c1	x	-0.9%	-4.7%	x	-12.9%	u
N=c1n(Cc2ccccc2)c2ccccc2n1CC(O)COc1ccccc1 (stereo not given)	>57	16.7%	4.5%	>76.9	2.1%	-12.3%
O=C1c2ccccc2C(=O)N1Cc1nc2ccccc2c(=O)n1CCCn1ccnc1	x	-2.1%	5.7%	x	4.2%	-6.9%
O=C(NCc1ccco1)C1CCN(C(=O)c2cc3sccc3n2Cc2ccc(Cl)cc2)CC1	>57	u	12.6µM*	x	1.7%	u
COC(=O)c1ccc(C(NC(=O)OCc2ccccc2)/C(I)=C/[C@@H](C)C(=O)NCc2ccc(OC)c(O)c2)cc1 (stereo not given in full)	x	25.1µM*	23.4%	x	x	-16.0%
CC1CCCCN1C(=O)Cn1c(=O)n(C2CCCCC2)c(=O)c2ccccc21 (stereo not given)	>57	15.8µM*	25.9%	>76.9	-1.0%	-10.4%
O=C(COC(=O)c1ccco1)NCc1ccco1	>57	u	u	>76.9	-1.4%	-2.7%
O=C(Nc1ccc(N2CCCC2)cc1)c1cccc(F)c1	u	u	u	>76.9	3.16µM*	-27.8%
O=C(CSCc1ccccc1)N1CCN(c2ccc(F)cc2)CC1	x	u	u	x	-2.2%	-18.8%
